Some test systems named below: T-47D breast; BT-549 breast; MDA-MB-435 melanoma; SW-620 colon; MCF7 breast; HCT-116 colon; HCC-2998 colon; KM12 colon.
What all share (test): NCI-60 one-dose screen, 48 h (100 = growth as untreated, 0 = no growth, -100 = all killed)
Holding throughout (conditions): 10 µM unless noted

The panel holds about 83,000 compounds, 20% with a hit somewhere; the sample as a whole holds those more often.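 Interpretation: 100, growth as untreated; towards 0, rising growth inhibition; 0, no net growth; 0 to -100, cell death. Compounds scoring below 10 were considered active.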 Values without a mark were called inactive. Activity calls are given as the source filed them.

Regarding `COc1ccc(C(O)c2cc3c(N)c(C(=O)Nc4cccc5ccccc45)sc3nc2C)cc1` (stereo not drawn), the growth was 44.2% with T-47D breast; 8.08% (active) in the assay on BT-549 breast; -17.1% (active) with MDA-MB-435 melanoma; 18.8% with SW-620 colon; 11.3% in the assay with MCF7 breast; 6.27% (active) in the assay on HCT-116 colon. In addition, the growth with HCC-2998 colon was -38.8% (active); in the assay on KM12 colon, -6.56% (active).

Consider `Cc1c2cnccc2c(C)c2c1c1cc(CO)ccc1n2C`, for which the growth in the assay with T-47D breast is -21.2% (active); in the assay on BT-549 breast, -61.6% (active); in the assay with MDA-MB-435 melanoma, -81.2% (active); in the assay on SW-620 colon, 2.39% (active); in the assay on MCF7 breast, -13.9% (active); with HCT-116 colon, -7.64% (active). For the same compound, the growth with HCC-2998 colon is -65.4% (active); in the assay on KM12 colon it was 1.94% (active).

Turning to `CN(C)CCC(CCN(C)C)(C(=O)O)c1ccccc1`, the growth was 104% with T-47D breast; 96.5% in the assay with BT-549 breast; 106% with MDA-MB-435 melanoma; 110% in the assay on SW-620 colon; 94.1% in the assay on MCF7 breast; 104% in the assay on HCT-116 colon. Besides, the growth in the assay on HCC-2998 colon was 101%; with KM12 colon it was 102%.

Consider `CC/C(=C(/c1ccc(O)cc1)c1ccc(OCCN2CCCCC2)cc1)c1ccc(OC)cc1`, for which the growth was 43.4% with T-47D breast; 79.2% in the assay with BT-549 breast; 13.2% in the assay on MDA-MB-435 melanoma; 73.5% in the assay on SW-620 colon; 11.5% with MCF7 breast; 27.9% in the assay on HCT-116 colon. Moreover, the growth is 87.2% with HCC-2998 colon and 52.4% in the assay on KM12 colon.

As for `C1CCC(N2CN3c4nonc4N4CN(C5CCCCC5)CN5c6nonc6N(C2)C3C45)CC1` (stereo not drawn), the growth in the assay with T-47D breast is 95.3%; in the assay with BT-549 breast, 99.8%; in the assay with MDA-MB-435 melanoma it was 100%; in the assay on SW-620 colon, 92.8%; in the assay with MCF7 breast it was 89.1%; with HCT-116 colon, 101%. The growth with HCC-2998 colon was 98.4%; in the assay with KM12 colon, 98.8%.

Take `CSc1ccc2c3c(n(CCCn4ccnc4)c(=O)c2c1)-c1ccccc1C3=O`: the growth was 15.9% in the assay on T-47D breast; 63.4% in the assay on BT-549 breast; 64.6% in the assay on MDA-MB-435 melanoma; 31.5% with SW-620 colon; 9.87% (active) in the assay with MCF7 breast; 10.6% in the assay on HCT-116 colon. Besides, the results for the growth in the assay on HCC-2998 colon and in the assay with KM12 colon were 75.9% and 45.4%, respectively.

Take `Nc1nc2ccccc2c2c(=O)c3cc(Cl)ccc3sc12`: the growth was 45.3% in the assay with T-47D breast; 105% in the assay on BT-549 breast; 101% in the assay with MDA-MB-435 melanoma; 117% in the assay on SW-620 colon; 27.2% with MCF7 breast; 88.7% in the assay on HCT-116 colon. Moreover, the growth was 97.5% in the assay on HCC-2998 colon and 12.9% in the assay on KM12 colon.

For the compound `O=C(c1cccc(N2CCOCC2)n1)c1c[nH]c2ccccc12`, the growth in the assay with T-47D breast was 70.7%; in the assay on BT-549 breast, 117%; in the assay on MDA-MB-435 melanoma, 99.7%; with SW-620 colon, 94.1%; in the assay with MCF7 breast, 66%; in the assay on HCT-116 colon, 97.7%. In addition, the growth was 113% in the assay on HCC-2998 colon and 90.5% in the assay on KM12 colon.

Regarding `O=Nc1ccc(NC(=O)Nc2ccc([N+](=O)[O-])cc2)cc1`, the growth was 78.9% with T-47D breast; 98.3% in the assay on BT-549 breast; 96.5% in the assay on MDA-MB-435 melanoma; 97.4% in the assay with SW-620 colon; 94% in the assay with MCF7 breast; 86.5% with HCT-116 colon. For the same compound, the values for the growth with HCC-2998 colon and in the assay on KM12 colon were 104% and 90.7%, respectively.

As to `CS(=O)(=O)Nc1cc(-c2ccc3ncnc(Nc4ccc(OCc5ccccn5)c(Cl)c4)c3c2)cnc1Cl`, the growth was -25.3% (active) in the assay on T-47D breast; -3.21% (active) in the assay with BT-549 breast; 7.34% (active) in the assay on MDA-MB-435 melanoma; 5.12% (active) in the assay with SW-620 colon; 4.74% (active) in the assay on MCF7 breast; 9.28% (active) with HCT-116 colon. For the same compound, the growth with HCC-2998 colon was 3.04% (active); in the assay with KM12 colon it was -5.09% (active).

Consider `Cc1nn(C)c2ncnc(N/N=C/c3cccc(O)c3O)c12`, for which the growth in the assay with T-47D breast is 19%; in the assay with BT-549 breast, 30.8%; in the assay on MDA-MB-435 melanoma it was 24.4%; with SW-620 colon, 26.7%; in the assay on MCF7 breast, 15%; with HCT-116 colon it was 18%. The results for the growth with HCC-2998 colon and in the assay with KM12 colon were 38.2% and 21.5%, respectively.

As for `Cc1cc(Cl)nc(N2CCN(CCNc3ccnc4cc(Cl)ccc34)CC2)n1`, the growth in the assay on T-47D breast is 19.5%; in the assay on BT-549 breast, 47%; with MDA-MB-435 melanoma it was 50.2%; in the assay on SW-620 colon, 45.3%; in the assay on MCF7 breast, 26.8%; in the assay with HCT-116 colon, 25.3%. In addition, the growth in the assay on HCC-2998 colon was -3.07% (active); in the assay with KM12 colon, 55.7%.

`CCOC(=O)C/C(=N\Nc1cc(=O)[nH]c2ccc(C)cc12)C(=O)OCC`: the growth was 107% in the assay on T-47D breast; 108% in the assay on BT-549 breast; 98.6% with MDA-MB-435 melanoma; 94.8% in the assay on SW-620 colon; 94.8% with MCF7 breast; 99.7% with HCT-116 colon. In addition, the values for the growth in the assay with HCC-2998 colon and with KM12 colon were 102% and 100%, respectively.

In the case of `CCn1cc(C(=O)N/N=C/c2ccccc2)c(=O)c2cc(F)c(N3CCNC(C)C3)c(F)c21` (stereo not drawn), the growth with T-47D breast is 63.6%; in the assay with BT-549 breast, 77.8%; in the assay with MDA-MB-435 melanoma, -88.1% (active); with SW-620 colon, -81.1% (active); in the assay with MCF7 breast, -84.4% (active); in the assay on HCT-116 colon, 57.6%. For the same compound, the growth in the assay with HCC-2998 colon is -82.9% (active); in the assay on KM12 colon, -89.4% (active).

As for `COc1ccc(Nc2ncc(I)c(NCCCNC(=O)C3CCC3)n2)cc1`, the growth in the assay on T-47D breast is 43%; in the assay on BT-549 breast, -73.8% (active); in the assay with MDA-MB-435 melanoma, 49.4%; with SW-620 colon, 12.9%; in the assay on MCF7 breast, 3.83% (active); in the assay with HCT-116 colon, -30.3% (active). Further, the growth in the assay on HCC-2998 colon is 25.4%; in the assay with KM12 colon, 5.46% (active).

Regarding `CS(=O)(=O)Nc1cc(-c2ccc3ncnc(Nc4ccc5c(cnn5Cc5ccncc5)c4)c3c2)cnc1Cl`, the growth was 2.48% (active) in the assay with T-47D breast; 16.1% in the assay with BT-549 breast; 63.2% with MDA-MB-435 melanoma; 68.6% in the assay on SW-620 colon; 31.3% with MCF7 breast; 75.2% with HCT-116 colon. The values for the growth in the assay on HCC-2998 colon and in the assay with KM12 colon were 73.7% and 93.4%, respectively.

These data come from PubChem BioAssay (NCI).
